Source: PubChem BioAssay (NCATS)
Records with an inconclusive call do not appear. Active and inactive are the calls of the source. Calls come from the whole dose curve; as a rule, active = well fitted cell-killing curve with a large enough effect; inconclusive = small, poorly fitted or top-dose-only effect, or effect the other way; inactive = flat fitted curve, though single readings scatter.

Legend:
Experiment in all cases: Primary qHTS to identify gynecologic anti-cancer compounds using libraries of approved drugs and bioactive compounds (AID 1345084); note: nearly all actives have a fitted effect of over 55% in size
Conditions in all cases: Gynecologic cancer cell panel viability, ATPlite luminescence, 48 h; series mostly up to 57.5 µM
[1] = system: OV90
How it was run: (§1)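 ATP-based viability (ATPlite), 1,000 cells/well, 16 h pre-incubation, 48 h compound at 37 C, 5% CO2, 15 min RT before read.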

[2] = system: PA-1
How it was run: as §1

[3] = system: SKOV3
How it was run: as §1

[4] = system: Tov-21-G
How it was run: as §1

[5] = system: Tov112D
How it was run: as §1
% is set by controls: 0 for no effect and ±100 for the full control effect.

C=C1C[C@]23C[C@H]1CC[C@H]2[C@]1(C)CCC[C@@]2(CO)C(=O)O[C@H]([C@H]21)[C@@H]3O
inactive: Potency [1] | Potency [2] | Potency [3] | Potency [4] | Potency [5]

Cc1cc(O)c(C(C)C)cc1O[C@@H]1O[C@H](CO)[C@@H](O)[C@H](O)[C@H]1O
inactive: Potency [1] | Potency [2] | Potency [3] | Potency [4] | Potency [5]

CC1=CC(=O)CC(C)(C)C1CCC(C)OC1OC(COC(=O)c2cc(O)c(O)c(O)c2)C(O)C(O)C1O (stereo not given)
inactive: Potency [1] | Potency [2] | Potency [3] | Potency [4] | Potency [5]

COC12CC3C(C(C)C1=CC(=O)O2)C(O)C(OC(C)=O)C1C(C)(C)C(OC(C)=O)CCC31C (stereo not given)
inactive: Potency [1] | Potency [2] | Potency [3] | Potency [4] | Potency [5]

C/C=C(\C)C(=O)O[C@H]1[C@@H](O[C@]2(COC(=O)CC(C)C)O[C@H](COC(=O)C(C)C)[C@@H](OC(C)=O)[C@@H]2O)O[C@H](COC(C)=O)[C@@H](O)[C@@H]1O
inactive: Potency [1] | Potency [2] | Potency [3] | Potency [4] | Potency [5]

CN1CCC(c2c[nH]c3ccc(NC(=O)c4ccc(F)cc4)cc23)CC1
inactive: Potency [1] | Potency [2] | Potency [3] | Potency [4] | Potency [5]

O=C(O)CCc1cc2ccoc2cc1O[C@@H]1O[C@H](CO[C@@H]2OC[C@](O)(CO)[C@H]2O)[C@@H](O)[C@H](O)[C@H]1O
inactive: Potency [1] | Potency [2] | Potency [3] | Potency [4] | Potency [5]

CC1(CO)CC[C@]2(C(=O)O[C@@H]3O[C@H](CO)[C@@H](O)[C@H](O)[C@H]3O)CC[C@]3(C)C(=CCC4[C@@]5(C)C[C@H](O)[C@H](O[C@@H]6OC[C@@H](O)[C@H](O)[C@H]6O)[C@@](C)(CO)C5CC[C@]43C)C2C1 (stereo not given in full)
inactive: activity change, negative = cytotoxicity [1] 9.02% [at 11.6 µM] | activity change, negative = cytotoxicity [2] -3.32% [at 11.6 µM] | activity change, negative = cytotoxicity [3] 2.79% [at 11.6 µM] | activity change, negative = cytotoxicity [4] 4.01% [at 11.6 µM] | activity change, negative = cytotoxicity [5] -0.665% [at 11.6 µM]

C[C@@H]1O[C@@H](O[C@H]2[C@H](OC(=O)C34CCC5(C)C(=CCC6C7(C)CC(O)C(O[C@@H]8O[C@H](C(=O)O)[C@@H](O)[C@H](O)[C@H]8O)C(C)(C(=O)O)C7CCC65C)C3CC(C)(C)CC4O)O[C@H](C)[C@@H](O)[C@@H]2O)[C@H](O)[C@@H](O[C@@H]2OC[C@](O)(CO)[C@H]2O[C@@H]2O[C@H](CO)[C@@H](O)[C@H](O)[C@H]2O)[C@H]1O (stereo not given in full)
inactive: activity change, negative = cytotoxicity [1] -2.48% [at 6.55 µM] | activity change, negative = cytotoxicity [2] 9.01% [at 6.55 µM] | activity change, negative = cytotoxicity [3] 13.1% [at 6.55 µM] | activity change, negative = cytotoxicity [4] -3.03% [at 6.55 µM] | activity change, negative = cytotoxicity [5] 10.3% [at 6.55 µM]

CC(C)CC(=O)OC[C@H]1O[C@@](COC(=O)CC(C)C)(O[C@H]2O[C@H](CO)[C@@H](O)[C@H](O)[C@H]2OC(=O)CC(C)C)[C@@H](OC(=O)CC(C)C)[C@@H]1O
inactive: Potency [1] | Potency [2] | Potency [3] | Potency [4] | Potency [5]

CN1C(=O)c2ccccc2-n2c(nc3ccccc3c2=O)/C1=C/c1ccccc1
inactive: Potency [1] | Potency [2] | Potency [3] | Potency [4] | Potency [5]

C=CCc1ccc(O[C@@H]2O[C@H](CO[C@@H]3O[C@H](CO)[C@@H](O)[C@H](O)[C@H]3O)[C@@H](O)[C@H](O)[C@H]2O)c(O)c1
inactive: Potency [1] | Potency [2] | Potency [3] | Potency [4] | Potency [5]

CC1(C)CC[C@]2(C(=O)O)CC[C@]3(C)C(=CCC4[C@@]5(C)C[C@@H](O)[C@H](O)C(C)(C)C5CC[C@]43C)[C@@H]2[C@@H]1O (stereo not given in full)
inactive: Potency [1] | Potency [2] | Potency [3] | Potency [4] | Potency [5]

COc1c2c(c(C)c3c1C(=O)OC3)O[C@@]1(C)C[C@@H](O)[C@]34O[C@](OC)(CC[C@]3(C)[C@H]1C2)OC4(C)C
inactive: Potency [1] | Potency [2] | Potency [3] | Potency [4] | Potency [5]

CC1=C2C(=O)O[C@@H](c3ccoc3)[C@]2(C)CCC1
inactive: Potency [1] | Potency [2] | Potency [3] | Potency [4] | Potency [5]

C=C1C2(CCC(=O)OC2(C)C)CC(OC(=O)/C(C)=C/C)C2(C)C13OC14C(=O)OC(C)(C(=O)C12C(=O)OC4C)C3OC(C)=O (stereo not given)
inactive: Potency [1] | Potency [2] | Potency [3] | Potency [4] | Potency [5]

OCC1OC(Oc2cc(O)c3c(c2)OC(c2ccc(O)cc2)C(O)C3)C(O)C1O (stereo not given)
inactive: Potency [1] | Potency [2] | Potency [3] | Potency [4] | Potency [5]

COc1cc([C@H]2OC[C@@H]3[C@@H](c4ccc(O[C@@H]5O[C@H](CO)[C@@H](O)[C@H](O)[C@H]5O)c(OC)c4)OC[C@]23O)ccc1O
inactive: Potency [1] | Potency [2] | Potency [3] | Potency [4] | Potency [5]

COC(=O)C1=CO[C@@H](O[C@@H]2O[C@H](CO)[C@@H](O)[C@H](O)[C@H]2O)[C@@H]2[C@@](C)(O)[C@@H](O)C[C@]12O
inactive: Potency [1] | Potency [2] | Potency [3] | Potency [4] | Potency [5]

CC(=O)O[C@@H]1[C@@H](OC(=O)/C=C/c2ccccc2)[C@H](C)O[C@@H](O[C@H]2[C@@H]3C=CO[C@@H](O[C@@H]4O[C@H](CO)[C@@H](O)[C@H](O)[C@H]4O)[C@@H]3[C@@]3(CO)O[C@@H]23)[C@@H]1OC(C)=O
inactive: Potency [1] | Potency [2] | Potency [3] | Potency [4] | Potency [5]

CC1CCC2(O1)C(C)(C)CC(O[C@@H]1O[C@H](CO[C@@H]3OC[C@](O)(CO)[C@H]3O)[C@@H](O)[C@H](O)[C@H]1O)CC2(C)O (stereo not given in full)
inactive: Potency [1] | Potency [2] | Potency [3] | Potency [4] | Potency [5]

O=C1CC(c2ccc([N+](=O)[O-])cc2)=NN1c1ccccc1
inactive: Potency [1] | Potency [2] | Potency [3] | Potency [4] | Potency [5]

CC1(C)O[C@]23C[C@H]1C[C@H](OC(=O)c1ccoc1)[C@]2(C)[C@@H](OC(=O)c1ccoc1)CCC3(C)O (stereo not given in full)
inactive: Potency [1] | Potency [2] | Potency [3] | Potency [4] | Potency [5]

COc1ccc([C@H]2Cc3cccc(O)c3C(=O)O2)cc1
inactive: Potency [1] | Potency [2] | Potency [3] | Potency [4] | Potency [5]

COc1ccc2c(c1O)OC[C@H]1c3ccc(O)cc3O[C@@H]21
inactive: Potency [1] | Potency [2] | Potency [3] | Potency [4] | Potency [5]

CC(O)(CC(=O)O)CC(=O)O[C@@H]1[C@@H](O)[C@H](OCCc2ccccc2)O[C@H](CO)[C@H]1O (stereo not given in full)
inactive: Potency [1] | Potency [2] | Potency [3] | Potency [4] | Potency [5]

COCCN(C)Cc1ccc2nc3sc(C(=O)N(C)C4CCCCC4)cn3c2c1
inactive: Potency [1] | Potency [2] | Potency [3] | Potency [4] | Potency [5]

COc1cccc(-c2ccc([C@@H](Oc3cc(-c4ccc(C[C@H](N)C(=O)O)cc4)nc(N)n3)C(F)(F)F)cc2)c1
inactive: Potency [1] | Potency [2] | Potency [3] | Potency [4] | Potency [5]

CCCC1=CC2=C(CO1)C(=O)C(C)(OC(=O)c1c(C)cc(OC)cc1O)C(O)C2 (stereo not given)
inactive: Potency [1] | Potency [2] | Potency [3] | Potency [4] | Potency [5]

CC1=CC(=O)CC(C)(CO[C@@H]2O[C@H](CO)[C@@H](O)[C@H](O)[C@H]2O)C1(O)/C=C/C(C)=C/C(=O)O (stereo not given in full)
inactive: Potency [1] | Potency [2] | Potency [3] | Potency [4] | Potency [5]

CCn1cc(C2=NOC(C(=O)Nc3c(C)n(C)n(-c4ccccc4)c3=O)C2)c(C)n1 (stereo not given)
inactive: Potency [1] | Potency [2] | Potency [3] | Potency [4] | Potency [5]

C[C@@]12C[C@]3(O)O[C@H](O1)[C@]1(COC(=O)c4ccccc4)[C@H]3C[C@@]12O[C@@H]1O[C@H](COC(=O)c2ccccc2)[C@@H](O)[C@H](O)[C@H]1O
inactive: Potency [1] | Potency [2] | Potency [3] | Potency [4] | Potency [5]

CC1(C)CC[C@]2(C(=O)O)CC[C@]3(C)C(=CCC4[C@@]5(C)C[C@H](O)[C@H](O[C@@H]6OC[C@H](O)[C@H](O)[C@H]6O)[C@@](C)(CO)C5CC[C@]43C)[C@@H]2C1 (stereo not given in full)
inactive: Potency [1] | Potency [2] | Potency [3] | Potency [4] | Potency [5]

CC(/C=C/[C@]1(O)[C@@]2(C)CO[C@@]1(C)C[C@@H](O)C2)=C\C(=O)O[C@@H]1O[C@H](CO)[C@@H](O)[C@H](O)[C@H]1O
inactive: Potency [1] | Potency [2] | Potency [3] | Potency [4] | Potency [5]

COc1cc(COC2OC(CO)C(O)C(O)C2O)cc(OC)c1O (stereo not given)
inactive: Potency [1] | Potency [2] | Potency [3] | Potency [4] | Potency [5]

C[C@]12CCC[C@](C)(C(=O)O)C1CCC13C=C(CO)C(CCC12)C3 (stereo not given in full)
inactive: Potency [1] | Potency [2] | Potency [3] | Potency [4] | Potency [5]

CC1NC(=O)C(Cc2c[nH]c3ccccc23)NC1=O (stereo not given)
inactive: Potency [1] | Potency [2] | Potency [3] | Potency [4] | Potency [5]

CCCC(N[C@@H](C)C(=O)N1[C@H](C(=O)O)C[C@@H]2CCCC[C@@H]21)C(=O)OCC (stereo not given in full)
inactive: Potency [1] | Potency [2] | Potency [3] | Potency [4] | Potency [5]

O=c1c2cccnc2n(-c2cccc([N+](=O)[O-])c2)c(=O)n1Cc1ccncc1
inactive: Potency [1] | Potency [2] | Potency [3] | Potency [4] | Potency [5]

N[C@H]1C[C@H]1c1ccc(-c2cccc(O)c2)cc1
inactive: Potency [1] | Potency [2] | Potency [3] | Potency [4] | Potency [5]

COc1cccc(-n2nc(C(=O)O)cc2-c2ccc(C3CCCCC3)c(Cl)c2)c1
inactive: Potency [1] | Potency [2] | Potency [3] | Potency [4] | Potency [5]

COc1cc(C2Oc3c(OC)cc(/C=C/C(=O)OC[C@H]4O[C@@H](OC(C)(C)C(=O)O)[C@H](O)[C@@H](O)[C@@H]4O)cc3C2CO)ccc1O (stereo not given in full)
inactive: Potency [1] | Potency [2] | Potency [3] | Potency [4] | Potency [5]

COC1=CC(=O)C[C@@H](C)[C@]12Oc1cc(OC)cc(OC)c1C2=O
inactive: Potency [1] | Potency [2] | Potency [3] | Potency [4] | Potency [5]

C=CC1(C)C=C2C(=O)CC3C(C)(C)CCCC3(C(=O)O)C2(O)CC1 (stereo not given)
inactive: Potency [1] | Potency [2] | Potency [3] | Potency [4] | Potency [5]

CC1(C)NC2N(C1=O)c1ccccc1C2(O)CC(C(=O)O)n1cnc2ccccc2c1=O (stereo not given)
inactive: Potency [1] | Potency [2] | Potency [3] | Potency [4] | Potency [5]
